# G9a block: inhibitors of human histone lysine methyltransferase G9a; Q96KQ7; G9a H3K9 monomethylation, AlphaScreen, 2 h; Potency, µM (top dose mostly 102 µM), for the others: top-dose activity, negative = inhibition, hits mostly inhibitors; hit rate 8.8% among 350,000; also: potency is read from the fitted curve at half-maximal effect; nearly all actives have a fitted effect of over 75% in size
# Target sequence (Q96KQ7 913-1193 limits assumed): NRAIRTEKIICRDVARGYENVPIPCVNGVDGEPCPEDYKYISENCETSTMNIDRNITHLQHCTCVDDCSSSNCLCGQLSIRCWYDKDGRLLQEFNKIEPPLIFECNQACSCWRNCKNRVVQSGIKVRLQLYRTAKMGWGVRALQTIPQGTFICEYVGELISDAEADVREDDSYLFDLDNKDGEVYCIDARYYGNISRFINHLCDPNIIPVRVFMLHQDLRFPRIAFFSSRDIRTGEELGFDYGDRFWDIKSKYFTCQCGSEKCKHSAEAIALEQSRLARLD
#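 AlphaScreen detection with an anti-monomethyl H3K9 antibody quantified product after a 2 h room-temperature reaction containing 500 nM biotinylated H3K9 peptide, 20 µM SAM and 20 nM enzyme, which had been preincubated 15 min with compound.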
# CCT modulator: modulators of cytosolic chaperonin (CCT/TRiC) activity | hit rate 0.3% among 360,000 | activity change, % (no concentration beside the values), hits read low | purified chaperonin ATPase assay, HTRF ADP detection, 30 min; in the data active = activity change below about -30%
#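 We incubate TRiC, 40 or 20 nM final, with library compounds at 76 uM and 10 uM ATP for 30 min at 37 °C. ADP formed is detected with Transcreener HTRF reagents after 30 min at room temperature.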
# PLK1 PBD inh: blocks phosphopeptide binding to human PLK1 polo-box domain; hit rate 2.8% among 360,000; Plk1 PBD binding of FITC phosphopeptide, fluorescence polarization; Potency, µM, without a hit: max response, negative = inhibition, usual class: inhibitors; also: potency is read from the fitted curve at half-maximal effect; series mostly up to about 57 µM; nearly all actives have a fitted effect of over 65% in size
# Mm-Cpn inhibitor: M. maripaludis TRiC chaperonin inhibition. purified Mm-Cpn ATPase, ADP Transcreener TR-FRET. Potency, µM (doses to about 76.9 µM), inactives show at the top dose activity, negative = inhibition, hits mostly inhibitors. hit rate 0.031% among 330,000. AID 504842; also: potency is read from the fitted curve at half-maximal effect; nearly all actives have a fitted effect of over 80% in size
#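 Inhibition of chaperonin ATP hydrolysis is measured as reduced ADP production, detected by competitive TR-FRET in which signal falls with ADP. Final enzyme 25 nM and ATP 10 uM, reacted 30 min at 37°C.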
# VDR inhibitor: blocks the human vitamin D receptor. VDR-SRC2-3 peptide fluorescence polarization, 2 h. Potency, µM, for inactives: max response, negative = inhibition, usual class: inhibitors. hit rate 0.93% among 400,000; also: potency is read from the fitted curve at half-maximal effect
# Target sequence (P11473 whole entry, looked up): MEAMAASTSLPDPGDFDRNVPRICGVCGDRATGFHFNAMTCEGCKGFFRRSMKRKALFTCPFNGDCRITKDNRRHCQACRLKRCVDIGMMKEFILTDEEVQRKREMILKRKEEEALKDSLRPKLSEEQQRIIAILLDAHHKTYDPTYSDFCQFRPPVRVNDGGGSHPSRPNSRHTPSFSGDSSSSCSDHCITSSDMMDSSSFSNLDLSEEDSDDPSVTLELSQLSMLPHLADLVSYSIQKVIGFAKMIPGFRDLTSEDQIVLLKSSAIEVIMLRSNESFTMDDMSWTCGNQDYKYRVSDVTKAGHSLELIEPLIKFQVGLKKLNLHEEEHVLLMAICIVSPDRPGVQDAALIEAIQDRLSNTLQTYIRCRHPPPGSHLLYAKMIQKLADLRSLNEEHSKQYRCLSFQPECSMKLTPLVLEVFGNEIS
#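 Measured by FP: displacement of SRC2-3 coactivator peptide from VDR by library compounds, following a two-hour ambient incubation.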
# Sfp inh: inhibitors of Bacillus subtilis Sfp phosphopantetheinyl transferase. Q9F4F7. Biochemical Sfp PPTase activity, qHTS. Potency, µM, without a hit: largest response in the series, negative = inhibition, actives largely listed as inhibitors. hit rate 3.5% among 310,000. AID 1490;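 also: the enzyme is Sfp with the accession as filed and its product quenches rhodamine fluorescence; potency is read from the fitted curve at half-maximal effect; 0% = enzyme reaction without inhibitor and -100% = no enzyme wells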
#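 Buffer: 50 mM Hepes-Na pH 7.6, 10 mM MgCl2, 0.01% Nonidet P-40, 0.01% BSA. Enzyme 15 nM, pre-exposed to compound 15 min; substrates then added and fluorescence change tracked over 30 min.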
# The depositor's hits bear a star; ? = inconclusive; · = not tested or not shown; [ ] = dose if it differs, or a comment. In the library only some 10% were active in any assay of this set; here they are far more common. Unless noted, calls follow the shape of the dose curve; as a rule, active = well fitted curve in the direction sought with a large enough effect; inconclusive = small, poorly fitted or top-dose-only effect, or another doubt; inactive = no such curve, though single readings can be large; an effect the other way counts as inactive or inconclusive. Unless noted, % is scaled to controls: 0 for no effect and ±100 for the full control effect.
SMILES,G9a block,CCT modulator,PLK1 PBD inh,Mm-Cpn inhibitor,VDR inhibitor,Sfp inh
COc1cc(CNn2c(C)n[nH]c2=S)cc(Br)c1OCC(=O)NC(C)(C)C,4µM*,2,4%,-2%,-4%,-6%
CCn1c(SCc2ccccc2C)nc(=O)c2c(C(=O)OC)cc(C3CC3)nc21,-3%[59 µM],·,·,·,4%,·
O=[N+]([O-])c1ccc(O)c(N=Cc2sc3ccccc3c2O)c1,45µM*,0,0%,1%,3%,-9%
Cc1ccsc1CCN1C(=O)N(c2ccccc2)C(=O)C1CC(=O)Nc1ccc(F)cc1 (stereo not drawn),9%[59 µM],·,·,·,-3%,·
CCN(CCNC(=O)Nc1ccc(Cl)cc1)c1ccccc1,50µM*,-2,-3%,0%,-8%,12%
CCOC(=O)c1ccc(CNC(=O)C2CCCCC2C(=O)OCC(F)(F)F)o1 (stereo not drawn),-4%[12.7 µM],0,-18%,0%,-12%,-2%
COc1ccccc1CNc1cc(-c2ccccc2C(F)(F)F)ncn1,0%[0.501 µM],·,·,·,-20%,2%
Cc1ccc(C)c(S(=O)(=O)N=Nc2c(O)[nH]c3ccccc23)c1,8.9µM*,-6,-18%,1%,-9%,-19%
O=C(c1cccc(F)c1)N1CCC(N2CCCCCC2)CC1,22µM*,0,-5%,-2%,6%,0%
O=C(Nc1ccncc1)c1cccc(S(=O)(=O)N2CCc3ccccc32)c1,?,1,4%,-3%,-1%,·
CCN(CC)CCCNC(=O)c1ccc2c(c1)sc1nc(-c3ccc(C)cc3)cn12,11µM*,·,·,·,-5%,·
OCCC1CN(Cc2cc3ccccc3o2)CCN1Cc1ccc(F)cc1 (stereo not drawn),-12%,0,-1%,3%,?,9%
O=C(COc1cc(F)ccc1[N+](=O)[O-])Nc1cccc(S(=O)(=O)NC2=NCCC2)c1,3.2µM*,0,1%,-17%,-10%,·
C=C(C)C(=O)Nc1cccc(C2=NOC3(C2)C[C@H](C(N)=O)N(C(=O)/C=C/C)C3)c1 (stereo partly drawn),?,-50*,-23%,-5%,5%,-3%
COc1cc(C(=O)NCC(c2ccco2)S(=O)(=O)c2cccs2)cc(OC)c1OC (stereo not drawn),15%[59 µM],·,·,·,10%,·
Cn1c(=O)c(-c2cccs2)nc2cncnc21,-4%[0.501 µM],·,·,·,5%,-16%
O=C(Nc1ccc(Cl)c(Cl)c1)Nc1cc(S(=O)(=O)N2CCOCC2)ccc1N1CCCC1,?,0,17µM*,-7%,-11%,4%
CCOc1ccc(CNS(=O)(=O)c2ccc3c(c2)CCCN3C(C)=O)cc1OC,19%[59 µM],·,·,·,-2%,·
Cc1ccc(/C=N/n2cnc3sc(C)c(C)c3c2=O)o1,-19%,1,21µM*,1%,?,8%
COc1cccc(-n2c(SCC(=O)O)nnc2-c2cccnc2)c1,56µM*,0,-6%,-1%,2%,12%
COc1ccc(Cl)cc1NC(=O)CCCn1c(C)c2cnn(-c3ccccc3)c(=O)c2c1C,8%[59 µM],·,·,·,11%,·
CCc1ccc(-c2[nH]nc3nc(-c4cc(OC)ccc4OC)cc(C(=O)O)c23)cc1,-29%[59 µM],·,·,·,8%,·
O=C1NN(c2ccccc2)C(=O)/C1=C/c1ccc(Sc2cccc3ccccc23)o1,32µM*,0,12µM*,-8%,?,?
Cc1ccc(OCC(=O)NNC(=S)NC(=O)C2CC2)c(C)c1,10µM*,·,·,1%,·,11%
CCOc1ccc(C2C(C(=O)c3ccc(C)o3)=C(O)C(=O)N2c2cc(C)on2)cc1OC (stereo not drawn),50µM*,-2,-8%,-3%,-6%,-24%
SMILES,G9a block,CCT modulator,PLK1 PBD inh,Mm-Cpn inhibitor,VDR inhibitor,Sfp inh
Cc1ccccc1CS(=O)(=O)Cc1ccc(C(=O)NCCc2ccccc2)o1,9%[59 µM],2,30µM*,-1%,-17%,12%
COc1ccc(C)cc1NC(=O)CSc1ncc2c(n1)-c1ccc(Cl)cc1N(Cc1ccccc1)S2(=O)=O,-31%[59 µM],·,·,·,-12%,·
Cc1ccc(S(=O)(=O)N[C@H]2COC(=O)[C@@H](C)COC(=O)C/C=C\[C@H]2C)cc1,·,·,·,·,·,3%
COc1ccc(C2=Nc3nc(-c4ccccc4)cn3C(c3ccc(OC)cc3)C2)cc1 (stereo not drawn),22µM*,1,-7%,-4%,-7%,-9%
O=C(O)Cc1ccc(NS(=O)(=O)c2ccccc2Cl)cc1,22µM*,-1,-12%,-1%,4%,-27%
COc1cc(OC)cc(N2CC(C)(C)C2=O)c1,-2%,-4,21µM*,-1%,-24%,14%
CCN1C(=O)[C@H]2[C@H]3[C@H](O)[C@H](O)C/C(=N/OCc4ccccc4)[C@H]3CC[C@@H]2C1=O,·,·,·,·,·,5%
COc1ccc(-n2nc3cc(C)c(NC(=O)c4ccc(-c5ccc(Cl)cc5)o4)cc3n2)cc1,10%[59 µM],·,·,·,1%,·
COc1ccc(OC)c(NC(=O)CSC2=Nc3ccccc3C3=NC(CCC(=O)NCCc4ccccc4)C(=O)N23)c1 (stereo not drawn),3%[59 µM],·,·,·,7%,·
O=C(CCS(=O)(=O)c1ccc(F)cc1)Nc1ccc(N2CCN(Cc3ccccc3)CC2)cc1,?,-3,?,0%,-8%,·
COCCNC(=S)c1ccc(Br)cc1,·,0,11µM*,4%,?,45µM*
COc1ccc(CNCC(O)(c2ccccc2)c2ccccc2)cc1OC,-2%,-1,-12%,1%,-6%,8%
Cc1ccc(S(=O)(=O)NCCC(=O)N2CCN(C/C=C/c3ccccc3)CC2)cc1,10%[12.7 µM],-1,0%,-2%,12%,·
O=C1/C(=C/c2ccco2)SC(=S)N1CCC(=O)N1CCCCC1CCO (stereo not drawn),45µM*,-10,?,-4%,-21%,50µM*
CC1=NN2C(=N)/C(=C\c3cc(C)n(-c4ccccc4)c3C)C(=O)N=C2S1,?,0,1%,2%,-20%,15%
COc1ccc(NC(=O)C2CCCN(S(=O)(=O)c3ccc(Br)s3)C2)cc1 (stereo not drawn),?,·,·,·,-8%,·
O=C(CSc1ncnc2sc3c(c12)CCCC3)NC1CCS(=O)(=O)C1 (stereo not drawn),·,0,?,-8%,5%,·
O=C(COc1ccccc1[N+](=O)[O-])Nc1cc(Cl)ccc1C(=O)O,5%,-1,-18%,45µM*,-3%,30%
Cc1c(/C=N/Nc2ccc(F)cc2)c(O)n(C)c(=O)c1C#N,1.3µM*,0,19µM*,2%,-15%,-15%
CCOC(=O)/C(C#N)=C/c1c(N2CCN(CC)CC2)nc2c(C)cccn2c1=O,?,0,-3%,-1%,-10%,8%
CN(C)S(=O)(=O)c1cccc(NC(=O)c2cccc(S(=O)(=O)N3CCCCC3)c2)c1,50µM*,-2,0%,0%,-18%,·
COc1ccc(CCNC(=O)c2cccc(Nc3nc4ccccc4nc3-n3nc(C)cc3C)c2)cc1OC,?,·,·,·,0%,·

# Assay outcomes: PubChem BioAssay, National Center for Advancing Translational Sciences (NCATS)
